Our source for the binding signal values is article PMC12136788.

Residue numbers refer to the chain shown, from its start. In all, about 5,800 sequences were measured (“enrichment r”: median about 0.54, highest 2% from about 16 on). The list comes from a sample in which the highest values are over-represented; it also holds similar and randomly drawn sequences.

B1: ENSG00000087460:stop:overlap|stop_codon|ENSG00000087460|stop_codon|NA|stop_codon (ssRNA)
RNA: GGGAGUUCUACAGUCCGACGAUCGAGGCGCCUUCGGCUCGGGCCAUGGCGCCCGGCGCCGGGGGCGCGAGGAGCGGCUCAUCUAGUCAGACCCCCCACCCCGCCACCGCCACCAGACACCACCAUCGCUGUGUAGUGUGCUGGCAACAGAGGAUUGAGCAUCA
B2: chr1:45693489:45693605:+|CDS|ENSG00000159596|unk|FALSE|unique (ssRNA)
RNA: GGGAGUUCUACAGUCCGACGAUCAAUCCCCUUCGUUGCUCCACCACUGGUCAUGCUGAUGACAAAAACUUAUAUUCCCAUAUUAGCUUUUACUCAGAUGGCUUAUGGAGCCAGUUUCCUAUCUUUCUUGGGUGGGAUCAGAUGCAACAGAGGAUUGAGCAUCA
B3: chr1:17067390:17067767:-|3pUTR|ENSG00000117115|msi1|total|mutant (ssRNA)
RNA: GGGAGUUCUACAGUCCGACGAUCCCCAACAUGCAAAGCCCACAUUUAAAGGCCAGCCUCUGCCCCUUCAGUGAUGCGCUCUUCCGAAAUGCCAGUCCACUAUAUUCAGAAAUCCGCAGGGCACAAAACUUCCAGCAAGUCACUCAACAGAGGAUUGAGCAUCA
B4: chr10:32033860:32033975:-|CDS|ENSG00000170759|unk|total|mutant (ssRNA)
RNA: GGGAGUUCUACAGUCCGACGAUCCACAGUGGAUAAAGAUAUUACUCUUACCAAUGAUAAACCAGCAACCGCAAUUGGAGUUACCGGAAAUUUUACUGAUGCUGAAAGAAGAAAGUGUGAAGAAGAAAUUGCUAAAUUAUACAACAACAGAGGAUUGAGCAUCA
B5: chr5:171862525:171862626:-|3pUTR|ENSG00000072803|msi1|total|mutant (ssRNA)
RNA: GGGAGUUCUACAGUCCGACGAUCGACAGUGCAUGGAAAGGACGUUGGCAUCCAAUUGGCACUCCUUCUCCCUUAUUCAAUAUCCGGUUUGAUUUGCCCUUCGCCAUUGUUUCCAAAGAUCAAGGAAUGUCAAUAACAUUUUAACAACAGAGGAUUGAGCAUCA
B6: ENSG00000124766:be:win_751|CDS|ENSG00000124766|bound_else_gene|NA|bound_elsewhere_windowed (ssRNA)
RNA: GGGAGUUCUACAGUCCGACGAUCGGCGCCGCCGCCGACCACCACUCGCUGUACAAGGCGCGGACUCCCAGCGCCUCGGCCUCCGCCUCCUCGGCAGCCUCGGCCUCCGCAGCGCUCGCGGCCCCGGGCAAGCACCUGGCGGAGCAACAGAGGAUUGAGCAUCA
B7: chr18:35263486:35263657:-|CDS|ENSG00000186814|control|control|control (ssRNA)
RNA: GGGAGUUCUACAGUCCGACGAUCGGAAAUGACAUCCACAGGAGCACUGAAGUCUCUGUCUCUGAAUAGCCCGGUGCAGCCCUUAGAGAACCAGUGCAAGACUGAGACUCAGGAGUCCCAGGCUUUCCAGGAGAGAGGUGAGAACAACAGAGGAUUGAGCAUCA
B8: chr4:138169334:138169435:-|3pUTR|ENSG00000151012|msi1|total|mutant (ssRNA)
RNA: GGGAGUUCUACAGUCCGACGAUCCCAUUUCACGCAGAAAAAAAGUCAGCCAGUAAUUAAGAAAAAAAGUGAUGGAGAUUAAGCCGUAUUUUGGCUUAUUUUCCGGACUCAUCAUGAGAAGACACAGUUCCUUUAAUCAGGAAACAACAGAGGAUUGAGCAUCA
B9: chr13:79312715:79312816:-|3pUTR|ENSG00000139746|unk|total|mutant (ssRNA)
RNA: GGGAGUUCUACAGUCCGACGAUCCCUUGUGAUUUAUUAUAAUGCCGCAGCAUACUUAUAAAAGUGGUCUGUGCUGAGUCAGACCGAGAGCCCAGCCCAUCCGAAACACAUCAUAAUUUAAGAAUAUGAUGCAGAAUGCCCUUACAACAGAGGAUUGAGCAUCA
B10: chr17:5489330:5489445:+|CDS|ENSG00000167842|unk|FALSE|unique (ssRNA)
RNA: GGGAGUUCUACAGUCCGACGAUCACGUUGACUUUCUUUGAUGAGCUUCAUAAUGUUGGCAGAGAUCAUGGGACUAGUGAUUUUAGGGAGAGUUUAGUAUCCCUGGUUCAGAACUCCAGAAAACUACAGAACAUUAGAGACAAUCAACAGAGGAUUGAGCAUCA
B11: chr13:79312715:79312816:-|3pUTR|ENSG00000139746|unk|FALSE|unique (ssRNA)
RNA: B9 RNA with C44U, C45A, C83U, C84A, C100U, C101A
B12: chrX:155122998:155123099:+|3pUTR|ENSG00000185515|unk|FALSE|unique (ssRNA)
RNA: GGGAGUUCUACAGUCCGACGAUCCUACAUACACACAAAUGAAUGCAUGUAAAAUCUGGUGAUACUGAAUAAAGUCUGUGGUCUAGAUAGCAGUAUAAUAUUAUUGUCAAUGUCUUGGAUGUGAAGUUGUGCUAUAGUUACAAACAACAGAGGAUUGAGCAUCA
B13: chr4:138169334:138169435:-|3pUTR|ENSG00000151012|msi1|FALSE|unique (ssRNA)
RNA: B8 RNA with C83U, C84A, C102U, C103A
B14: chr5:97028609:97028710:+|3pUTR|ENSG00000113441|msi1|total|mutant (ssRNA)
RNA: GGGAGUUCUACAGUCCGACGAUCUUGCAAAAGCCAAGGUAAAGCCAGGAUCGCUGCCAAGUUGUUUGCACUCUUUGGAGUUCCCGUCCGCUCAGGGCCUGACUGUAUUUUUCAUCCAUCUUUUCUGAAGUGUCUUUGGGCAGUCAACAGAGGAUUGAGCAUCA

The target in the test is MSI1 full-length (mouse, UniProt Q61474 1-362). Kind of test: nsRBNS (natural sequence RNA bind-n-seq); RBNS binding buffer (assumed for nsRBNS): 25 mM Tris pH 7.5, 150 mM KCl, 3 mM MgCl2, 0.01% Triton X-100, 500 ug/ml BSA, 20 U/ml SUPERase-In, 4 C; UNK is unkempt and MSI1 is Musashi-1; names of the RNAs are library labels; protein concentration not given here; high values mean tight binding.
MSI1 full-length, sequence (Q61474 whole entry): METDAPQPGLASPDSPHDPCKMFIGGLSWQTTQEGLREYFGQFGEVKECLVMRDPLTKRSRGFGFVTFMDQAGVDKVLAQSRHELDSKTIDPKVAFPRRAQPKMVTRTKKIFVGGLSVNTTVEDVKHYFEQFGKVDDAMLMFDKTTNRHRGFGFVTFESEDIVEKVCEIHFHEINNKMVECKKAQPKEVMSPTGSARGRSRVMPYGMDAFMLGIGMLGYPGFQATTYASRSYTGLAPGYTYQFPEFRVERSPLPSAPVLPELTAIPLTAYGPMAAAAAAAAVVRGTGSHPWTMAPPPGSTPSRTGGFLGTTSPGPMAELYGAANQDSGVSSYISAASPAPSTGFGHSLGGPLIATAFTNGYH
Take B1: the binding signal was determined as 0.204 enrichment R. For B2 the value was 0.499 enrichment R. For B3 the value was 0.72 enrichment R. B4 had a binding signal of 0.675 enrichment R. The molecule B5 came in with a binding signal of 0.579 enrichment R. Then B6, with 0.389 enrichment R. Then B7, with 0.496 enrichment R; and B8, with 0.883 enrichment R. Then B9, with 1.96 enrichment R. In turn, B10 registered a binding signal of 1.88 enrichment R. Then B11, with 17.8 enrichment R. In the case of B12, the binding signal came to 2.09 enrichment R. On to B13, for which the binding signal is 19.3 enrichment R. For B14 the value was 0.321 enrichment R.
